Holding throughout (assay): DAPPL (digital affinity profiling via proximity ligation, sequencing); 10 mM Tris-HCl pH 7.5, 50 mM NaCl, 1 mM DTT, 4% glycerol, room temperature, 30 min; GST-TFs on glutathione beads, 16-mer random dsDNA library, 0.1% formaldehyde crosslink after washing; high values mean tight binding
Common to all, as to conditions: protein: recombinant; tags: N-terminal GST; dsDNA, one strand shown

For one assay, the target named is T1, ERF (Homo sapiens, UniProt P50548 1-548).
T1 sequence: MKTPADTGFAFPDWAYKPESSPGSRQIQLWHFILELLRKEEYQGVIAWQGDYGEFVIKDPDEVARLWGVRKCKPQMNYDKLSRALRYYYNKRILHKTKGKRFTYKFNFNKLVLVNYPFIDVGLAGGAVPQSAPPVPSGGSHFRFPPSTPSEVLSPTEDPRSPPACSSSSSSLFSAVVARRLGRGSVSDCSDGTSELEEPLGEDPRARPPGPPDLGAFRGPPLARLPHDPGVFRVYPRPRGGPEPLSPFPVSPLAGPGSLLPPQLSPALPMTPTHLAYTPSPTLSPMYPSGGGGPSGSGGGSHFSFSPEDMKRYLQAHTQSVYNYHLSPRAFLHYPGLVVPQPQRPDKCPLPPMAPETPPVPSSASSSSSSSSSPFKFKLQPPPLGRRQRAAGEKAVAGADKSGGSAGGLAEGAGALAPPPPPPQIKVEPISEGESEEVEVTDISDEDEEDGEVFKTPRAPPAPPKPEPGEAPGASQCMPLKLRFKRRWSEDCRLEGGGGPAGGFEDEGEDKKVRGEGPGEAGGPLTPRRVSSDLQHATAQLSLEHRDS
In short, it runs like this:
(§1)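 Human transcription factors carrying a GST fusion were produced in yeast, bound to glutathione beads, tagged with DNA barcodes and pooled together with a tag-only sample. Each pool was held with 200 nmole of a random double-stranded 16-mer DNA library in Tris/NaCl/DTT/glycerol buffer for 30 min at room temperature, then washed, crosslinked in 0.1% formaldehyde, proximity-ligated with BsaI/T4 ligase (1 h, 37 °C), PCR-amplified and sequenced on an Illumina NextSeq500. Binding signal is the read frequency of each hexamer for a given factor divided by its frequency in the tag-only sample.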

For the next assay, the target named is T2, ETV3L (Homo sapiens, UniProt Q6ZN32 1-361).
T2 sequence: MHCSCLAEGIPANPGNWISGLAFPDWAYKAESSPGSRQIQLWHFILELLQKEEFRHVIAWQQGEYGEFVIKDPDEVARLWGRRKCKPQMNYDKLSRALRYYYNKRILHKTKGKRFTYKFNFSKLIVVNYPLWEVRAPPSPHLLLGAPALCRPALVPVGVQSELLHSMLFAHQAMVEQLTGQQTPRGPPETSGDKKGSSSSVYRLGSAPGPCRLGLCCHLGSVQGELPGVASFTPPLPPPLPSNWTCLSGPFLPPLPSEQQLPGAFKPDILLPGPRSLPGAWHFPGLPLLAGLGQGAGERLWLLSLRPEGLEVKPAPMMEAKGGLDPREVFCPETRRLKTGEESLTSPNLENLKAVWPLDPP
In short, it runs like this: as §1

Another assay deals with T3, ETS2 (Homo sapiens, UniProt P15036 1-469).
T3 sequence: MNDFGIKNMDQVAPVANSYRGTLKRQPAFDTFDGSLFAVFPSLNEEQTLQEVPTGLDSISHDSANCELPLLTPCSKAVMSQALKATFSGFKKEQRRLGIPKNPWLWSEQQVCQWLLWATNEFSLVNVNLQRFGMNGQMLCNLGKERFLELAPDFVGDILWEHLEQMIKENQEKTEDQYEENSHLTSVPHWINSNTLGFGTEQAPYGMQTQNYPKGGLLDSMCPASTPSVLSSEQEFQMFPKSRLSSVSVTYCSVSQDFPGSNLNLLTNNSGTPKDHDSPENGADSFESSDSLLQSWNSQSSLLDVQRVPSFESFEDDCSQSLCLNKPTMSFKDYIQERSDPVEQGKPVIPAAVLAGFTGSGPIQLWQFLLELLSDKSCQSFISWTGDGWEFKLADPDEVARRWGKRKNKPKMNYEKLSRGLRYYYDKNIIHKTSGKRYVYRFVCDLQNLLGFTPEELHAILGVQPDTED
In outline:
as §1

In the next assay the target is T4, SPDEF (Homo sapiens, UniProt O95238 1-335).
T4 sequence: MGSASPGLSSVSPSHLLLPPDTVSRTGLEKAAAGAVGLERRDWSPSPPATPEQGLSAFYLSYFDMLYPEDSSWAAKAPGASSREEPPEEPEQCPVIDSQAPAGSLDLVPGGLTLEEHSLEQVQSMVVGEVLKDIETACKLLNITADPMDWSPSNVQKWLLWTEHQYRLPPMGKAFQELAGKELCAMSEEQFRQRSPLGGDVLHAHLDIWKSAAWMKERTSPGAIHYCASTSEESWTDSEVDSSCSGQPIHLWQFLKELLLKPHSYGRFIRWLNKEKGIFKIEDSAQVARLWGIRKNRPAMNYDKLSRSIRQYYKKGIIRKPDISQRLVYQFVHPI
In short, it runs like this: as §1

A further assay deals with T5, ETV7 (Homo sapiens, UniProt Q9Y603 1-341).
T5 sequence: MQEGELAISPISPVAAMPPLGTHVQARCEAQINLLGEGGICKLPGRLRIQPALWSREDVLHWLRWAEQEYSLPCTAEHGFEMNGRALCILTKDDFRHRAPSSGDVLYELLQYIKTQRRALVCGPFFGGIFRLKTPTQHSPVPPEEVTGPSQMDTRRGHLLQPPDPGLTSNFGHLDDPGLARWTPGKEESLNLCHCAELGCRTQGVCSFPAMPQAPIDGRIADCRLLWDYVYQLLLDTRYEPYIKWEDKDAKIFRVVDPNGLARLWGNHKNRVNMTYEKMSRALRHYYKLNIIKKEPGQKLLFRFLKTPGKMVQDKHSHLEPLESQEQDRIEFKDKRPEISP
In short, it runs like this:
as §1

In another assay the target is T6, ELF5 (Homo sapiens, UniProt Q9UKW6-2 1-255).
T6 sequence: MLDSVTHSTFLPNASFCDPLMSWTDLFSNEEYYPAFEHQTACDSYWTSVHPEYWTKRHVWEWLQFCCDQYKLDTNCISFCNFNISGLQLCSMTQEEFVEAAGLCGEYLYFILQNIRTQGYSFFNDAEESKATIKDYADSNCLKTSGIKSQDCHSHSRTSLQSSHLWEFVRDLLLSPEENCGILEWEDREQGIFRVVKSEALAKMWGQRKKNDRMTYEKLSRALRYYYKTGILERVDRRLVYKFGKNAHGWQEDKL
In short, it runs like this:
as §1

For a further assay, the target named is T7, ETV3 (Homo sapiens, UniProt P41162-2 1-143).
T7 sequence: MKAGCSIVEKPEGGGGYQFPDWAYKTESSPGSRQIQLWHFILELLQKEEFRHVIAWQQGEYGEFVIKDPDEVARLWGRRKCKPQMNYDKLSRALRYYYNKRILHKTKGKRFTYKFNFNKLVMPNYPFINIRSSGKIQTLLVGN
In outline:
as §1

The target of another assay is ETV6 (Homo sapiens, UniProt P41212 1-452). In outline: as §1
Sequence of ETV6 (P41212 whole entry): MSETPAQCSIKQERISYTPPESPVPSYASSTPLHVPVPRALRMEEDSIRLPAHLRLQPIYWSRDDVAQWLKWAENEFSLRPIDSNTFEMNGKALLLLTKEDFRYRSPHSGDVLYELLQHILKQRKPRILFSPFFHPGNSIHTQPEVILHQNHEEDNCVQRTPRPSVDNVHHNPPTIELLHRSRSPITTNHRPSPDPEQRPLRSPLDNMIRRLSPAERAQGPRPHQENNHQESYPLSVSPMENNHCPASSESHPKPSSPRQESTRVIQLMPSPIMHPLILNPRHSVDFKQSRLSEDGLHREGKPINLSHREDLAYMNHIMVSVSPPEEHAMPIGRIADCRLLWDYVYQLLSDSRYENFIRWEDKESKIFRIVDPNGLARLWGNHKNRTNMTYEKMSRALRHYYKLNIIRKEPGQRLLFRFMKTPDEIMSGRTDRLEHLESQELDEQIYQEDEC

In the case of TCACCT, the binding signal is 1.2 fold enrichment (6-mer frequency, TF over GST control) with ERF; 1.17 fold enrichment (6-mer frequency, TF over GST control) in the assay with ETV3L; 1.09 fold enrichment (6-mer frequency, TF over GST control) with ETS2; 1.22 fold enrichment (6-mer frequency, TF over GST control) with SPDEF; 1.19 fold enrichment (6-mer frequency, TF over GST control) with ETV7; 1.21 fold enrichment (6-mer frequency, TF over GST control) with ELF5. Also, the binding signal with ETV3 is 1.2 fold enrichment (6-mer frequency, TF over GST control); with ETV6, 1.19 fold enrichment (6-mer frequency, TF over GST control).
As for TTGAAT, the binding signal with ERF was 1.05 fold enrichment (6-mer frequency, TF over GST control); with ETV3L it was 1.01 fold enrichment (6-mer frequency, TF over GST control); with ETS2, 1.06 fold enrichment (6-mer frequency, TF over GST control); with SPDEF it was 1.17 fold enrichment (6-mer frequency, TF over GST control); with ETV7, 1.09 fold enrichment (6-mer frequency, TF over GST control); with ELF5 it was 1.09 fold enrichment (6-mer frequency, TF over GST control). Further, the binding signal in the assay with ETV3 is 1.02 fold enrichment (6-mer frequency, TF over GST control); with ETV6 it was 1.03 fold enrichment (6-mer frequency, TF over GST control).
CGTTCT: the binding signal with ERF was 1.46 fold enrichment (6-mer frequency, TF over GST control); with ETV3L it was 1.51 fold enrichment (6-mer frequency, TF over GST control); with ETS2, 1.37 fold enrichment (6-mer frequency, TF over GST control); with SPDEF, 1.44 fold enrichment (6-mer frequency, TF over GST control); with ETV7 it was 1.56 fold enrichment (6-mer frequency, TF over GST control); in the assay with ELF5, 1.44 fold enrichment (6-mer frequency, TF over GST control). Also, the binding signal with ETV3 is 1.37 fold enrichment (6-mer frequency, TF over GST control); in the assay with ETV6, 1.47 fold enrichment (6-mer frequency, TF over GST control).
On to ATGCTC, for which the binding signal with ERF was 1.33 fold enrichment (6-mer frequency, TF over GST control); with ETV3L, 1.51 fold enrichment (6-mer frequency, TF over GST control); in the assay with ETS2 it was 1.42 fold enrichment (6-mer frequency, TF over GST control); with SPDEF it was 1.43 fold enrichment (6-mer frequency, TF over GST control); in the assay with ETV7 it was 1.37 fold enrichment (6-mer frequency, TF over GST control); with ELF5, 1.38 fold enrichment (6-mer frequency, TF over GST control). For the same sequence, the binding signal in the assay with ETV3 was 1.35 fold enrichment (6-mer frequency, TF over GST control); with ETV6, 1.44 fold enrichment (6-mer frequency, TF over GST control).
On to CGACAA, for which the binding signal in the assay with ERF is 1.18 fold enrichment (6-mer frequency, TF over GST control); with ETV3L it was 1.24 fold enrichment (6-mer frequency, TF over GST control); with ETS2, 1.16 fold enrichment (6-mer frequency, TF over GST control); with SPDEF, 1.27 fold enrichment (6-mer frequency, TF over GST control); with ETV7, 1.12 fold enrichment (6-mer frequency, TF over GST control); in the assay with ELF5 it was 1.14 fold enrichment (6-mer frequency, TF over GST control). Further, the binding signal in the assay with ETV3 was 1.15 fold enrichment (6-mer frequency, TF over GST control); in the assay with ETV6, 1.31 fold enrichment (6-mer frequency, TF over GST control).
Consider TGAATT, for which the binding signal with ERF was 1.14 fold enrichment (6-mer frequency, TF over GST control); with ETV3L, 1.17 fold enrichment (6-mer frequency, TF over GST control); with ETS2, 1.16 fold enrichment (6-mer frequency, TF over GST control); with SPDEF, 1.11 fold enrichment (6-mer frequency, TF over GST control); with ETV7, 1.21 fold enrichment (6-mer frequency, TF over GST control); in the assay with ELF5, 1.13 fold enrichment (6-mer frequency, TF over GST control). Besides, the binding signal in the assay with ETV3 was 1.16 fold enrichment (6-mer frequency, TF over GST control); with ETV6, 1.03 fold enrichment (6-mer frequency, TF over GST control).
As to TAATTA, the binding signal with ERF was 1.24 fold enrichment (6-mer frequency, TF over GST control); with ETV3L, 1.23 fold enrichment (6-mer frequency, TF over GST control); with ETS2, 1.34 fold enrichment (6-mer frequency, TF over GST control); in the assay with SPDEF it was 1.24 fold enrichment (6-mer frequency, TF over GST control); with ETV7 it was 1.35 fold enrichment (6-mer frequency, TF over GST control); in the assay with ELF5, 1.2 fold enrichment (6-mer frequency, TF over GST control). Also, the binding signal is 1.19 fold enrichment (6-mer frequency, TF over GST control) with ETV3 and 1.36 fold enrichment (6-mer frequency, TF over GST control) with ETV6.
For the sequence AACTCC, the binding signal with ERF is 1.36 fold enrichment (6-mer frequency, TF over GST control); in the assay with ETV3L, 1.27 fold enrichment (6-mer frequency, TF over GST control); in the assay with ETS2 it was 1.32 fold enrichment (6-mer frequency, TF over GST control); with SPDEF, 1.33 fold enrichment (6-mer frequency, TF over GST control); with ETV7 it was 1.31 fold enrichment (6-mer frequency, TF over GST control); with ELF5 it was 1.32 fold enrichment (6-mer frequency, TF over GST control). Also, the binding signal with ETV3 was 1.34 fold enrichment (6-mer frequency, TF over GST control); with ETV6 it was 1.4 fold enrichment (6-mer frequency, TF over GST control).

For the origin of these results see article PMC7862700, “An all-to-all approach to the identification of sequence-specific readers for epigenetic DNA modifications on cytosine”.
